According to the supplement of paper PMC5662767:
Structures can show the parent of a compound that is named as a salt.

System: Drosophila S2 cl14 SmoIP sensor cells
Assay: normalized SmoIP GFP fluorescence (untreated unstimulated = 0%, untreated Hh-stimulated = 100%); higher = more Smo activation sensor fluorescence
Settings: compound concentration: 2 uM, 24 h
[1] = stimulation: Hh conditioned medium (+Hh)
[2] = stimulation: mock conditioned medium (-Hh)
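Note: flow cytometry read-out as median GFP intensity of gated cells, compounds added 30 min before Hh-conditioned or mock medium, mock-treated cells serving as unstimulated baseline.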

| SMILES | normalized SmoIP GFP fluorescence [1] [%] | normalized SmoIP GFP fluorescence [2] [%] |
| --- | --- | --- |
| Cc1cc(/C=C/C#N)cc(C)c1Nc1ccnc(Nc2ccc(C#N)cc2)n1 [rilpivirine] | 110 | -0.151 |
| Cc1cc(C)c(CNC(=O)c2cc(-c3ccc(CN4CCOCC4)cc3)cc3c2cnn3C2CCCC2)c(=O)[nH]1 | 104 | -0.264 |
| CCOc1ccc(NC(C)=O)cc1 [phenacetin] | 131 | 9.08 |
| O=C(COc1ccc(Cl)cc1)NC1CCC(NC(=O)COc2ccc(Cl)cc2)CC1 (stereo not drawn) [isrib-trans-isomer] | 109 | 7.06 |
| COc1cc(Br)c(Nc2nc(-c3c(C)nc4ncccn34)cs2)c(Br)c1 | 110 | 5.12 |
| C[C@@]1(c2cc(-c3cncnc3)c(F)cc2F)CCSC(N)=N1 | 97 | 10.2 |
| Cc1c(-c2ccccc2)oc2c(C(=O)OCCN3CCCCC3)cccc2c1=O [flavoxate-hcl] | 106 | 0.474 |
| Cc1cc(C)c(Nc2ccnc(Nc3ccc(C#N)cc3)n2)c(C)c1 [dapivirine] | 111 | -4.13 |
| O=C(Cc1ccc(-c2ccc(OCCN3CCOCC3)cc2)cn1)NCc1ccccc1 | 108 | 23.9 |
| CN1CC2c3ccccc3Oc3ccc(Cl)cc3C2C1 (configuration not stated) [Asenapine] | 115 | 4.58 |
| Oc1ccc(Nc2nc(-c3ccc(Cl)cc3)cs2)cc1 | 113 | -0.151 |
| CCN(CC)C(=O)/C(C#N)=C/c1cc(O)c(O)c([N+](=O)[O-])c1 [entacapone] | 106 | -3.05 |
| CC(=O)Nc1cccc(N2C(=O)N(C3CC3)C(=O)C3C(Nc4ccc(I)cc4F)N(C)C(=O)C(C)C32)c1 (configuration not stated) | 140 | -4.08 |
| O=C(Nc1cccc(C(F)(F)F)c1)Nc1cc(S(=O)(=O)NC2CC2)ccc1-c1ccsc1 | 111 | -3.05 |
| CN1CCC[C@@H]1CCO[C@](C)(c1ccccc1)c1ccc(Cl)cc1 [Clemastine-Fumarate] | 104 | 10.7 |
| O[C@H](CNC[C@@H](O)[C@H]1CCc2cc(F)ccc2O1)[C@@H]1CCc2cc(F)ccc2O1 [Nebivolol(Bystolic)] | 109 | 19.8 |
| N#Cc1c(Oc2ccc(F)c(NC(=O)Cc3cccc(C(F)(F)F)c3)c2)ccc2nc(NC(=O)C3CC3)sc12 | 126 | -0.889 |
| Cc1cnc(-c2cnc(NCCNc3ccc(C#N)cn3)nc2-c2ccc(Cl)cc2Cl)[nH]1 | 118 | -0.151 |

| SMILES | normalized SmoIP GFP fluorescence [1] [%] | normalized SmoIP GFP fluorescence [2] [%] |
| --- | --- | --- |
| CC[C@@]1(O)C(=O)OCc2c1cc1n(c2=O)Cc2cc3c(CN(C)C)c(O)ccc3nc2-1 [Topotecan-Hydrochloride] | 110 | 15.7 |
| NCC(=O)Nc1ccc(-n2nc(C(F)(F)F)cc2-c2ccc3c(ccc4ccccc43)c2)cc1 | 100 | 0.812 |
| COc1ccccc1N1CCN(CCN(C(=O)C2CCCCC2)c2ccccn2)CC1 | 125 | 7.01 |
| O=C(NC(NC(=S)Nc1ccc(F)c([N+](=O)[O-])c1)C(Cl)(Cl)Cl)C(c1ccccc1)c1ccccc1 (configuration not stated) | 108 | 0.815 |
| Cc1ccc(C(=O)c2cc(O)c(O)c([N+](=O)[O-])c2)cc1 [tolcapone] | 108 | -2.48 |
| C[C@@H](c1ncncc1F)[C@](O)(Cn1cncn1)c1ccc(F)cc1F [Voriconazole] | 101 | 1.57 |
| Cc1ccc(N(CC2=NCCN2)c2cccc(O)c2)cc1 [phentolamine-mesilate] | 128 | -15.3 |
| CN(C)C(=O)Nc1cccc(-c2ccc(N(C)C)cc2)c1 [atglistatin] | 130 | 18.1 |
| CCN1CCN(c2ccc(Nc3cc(N(C)C(=O)Nc4c(Cl)c(OC)cc(OC)c4Cl)ncn3)cc2)CC1 | 111 | -12.7 |
| COc1ccc(C2=N[C@@H](c3ccc(Cl)cc3)[C@@H](c3ccc(Cl)cc3)N2C(=O)N2CCNC(=O)C2)c(OC(C)C)c1 [Nutlin-3] | 90.4 | 2.11 |
| CCN(c1cc(-c2ccc(CN3CCOCC3)cc2)cc(C(=O)NCc2c(C)cc(C)[nH]c2=O)c1C)C1CCOCC1 | 106 | -3.39 |
| CCc1cccc2c3c([nH]c12)C(CC)(CC(=O)O)OCC3 (configuration not stated) [Etodolac] | 104 | -3.17 |
| COc1ccnc2[nH]cc(C(=O)C(=O)N3CCN(C(=O)c4ccccc4)C[C@H]3C)c12 | 142 | 15.4 |
| Cc1[nH]nc2ccc(-c3cncc(OC[C@@H](N)Cc4ccccc4)c3)cc12 | 134 | 8.54 |
| CCCC(=O)OCOC(=O)C1=C(C)NC(C)=C(C(=O)OC)C1c1cccc(Cl)c1Cl (configuration not stated) [cleviprex-clevidipine] | 119 | -12.9 |
| COc1ccc(Cn2ccc3ccc(C(=O)NO)cc32)cc1 | 111 | -8.59 |
| C[N+]1(C)[C@@H]2C[C@@H](OC(=O)C(O)(c3cccs3)c3cccs3)C[C@H]1[C@@H]1O[C@@H]12 [Tiotropium-Bromide-hydrate] | 114 | 0.334 |
| CC(C)(C)C#Cc1cc(N(C(=O)[C@H]2CC[C@H](C)CC2)[C@H]2CC[C@H](O)CC2)c(C(=O)O)s1 | 118 | 10.4 |
